Many of the other results were omitted from the sample, so hits are more common in it than they were.
Tg IFNy HTS – blocks Toxoplasma gondii growth in the presence of IFN-gamma; hit rate 3.8% among 69,000; Toxoplasma gondii growth in IFN-gamma-treated host cells; hits give low values; activity change, negative = inhibition, % (concentration not given with the values); AID 1259416; in the data active = activity change below about -70%, passing the limit was not always enough;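 note: host cells are HeLa cells infected with Toxoplasma gondii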
Large screens that a line does not name were inactive; ! = a repeat was not active.

Nc1ncnc2c1c(-c1cnc3[nH]ccc3c1)nn2C1CCCC1	Tg IFNy HTS -77
Cc1ccc2c(c1)NC1(CCN(S(=O)(=O)c3ccc(Cl)cc3)CC1)c1cccn1-2	none
O=C(CN1C(=O)CCc2cc(S(=O)(=O)N3CCCC3)ccc21)Nc1ccc(Cl)cc1	none
COc1cc2ncnc(Nc3ccc(O)c(Br)c3)c2cc1OC	Tg IFNy HTS -74
CC(C)(CNC(=O)C1CC2(CCNCC2)CN1)N1CCc2ccccc2C1 (centres undefined)	none
O=C(Cc1cc(F)ccc1F)NCc1nnc(-c2ccncc2)o1	none
Cc1ccccc1CC(=O)N1CCCC1c1nc(-c2cccnc2)cc(=O)[nH]1 (centres undefined)	none
C=CCO[C@@H]1CCN(C2CCOCC2)[C@H]1Cc1cccnc1	none
C#C[C@]1(O)CCC2C3CCC4=CC(=O)CC[C@@H]4C3CC[C@@]21CC (some centres undefined)	none
O=C(c1ccc(Nc2nccc(-c3cc4ccccc4s3)n2)cc1)N1CCC(N2CCCC2)CC1	Tg IFNy HTS -71
Cc1cc(C)cc(NC(=O)N2CCC3(CC2)Nc2cc(F)ccc2-n2cccc23)c1	none
CCOC(=O)c1cnc2ccc(C(=O)OC)cc2c1Nc1ccc2c(c1)OCCO2	Tg IFNy HTS -72!
Cc1n[nH]c(C)c1S(=O)(=O)N1CCCC(COc2ccccc2F)C1 (centres undefined)	none
Cc1cc(C)cc(NC(=O)CN2CCC3(CC2)N=C(c2cccc(Cl)c2)C(=O)N3)c1	none
COC(=O)c1c(NC(C)c2ccccc2)c2cccc(Cl)c2[nH]c1=O (centres undefined)	none
CC1=CC(C)(C)N(C(=O)c2ccccc2)c2ccc(OC(=O)c3ccccc3)cc21	none
COc1ccc(CCn2cnc3c4cc(F)ccc4n(Cc4ccc(N5CCCC5=O)cc4)c3c2=O)cc1OC	none
O=C1NCCN(CC2CC2)C12CCN(Cc1ccc3c(c1)OCO3)CC2	none
C[C@@H]1CN(c2ccnc(C(=O)NCc3cn4ccccc4n3)c2)C[C@H](C)O1	none
COc1ccc(S(=O)(=O)Nc2ccc3c(c2)C(=O)N([C@@H](C)CO)C[C@H](C)[C@@H](CN(C)S(=O)(=O)c2ccc(Cl)cc2)OCCCC[C@H](C)O3)cc1	Tg IFNy HTS -130
Cc1nc(N)nc(C)c1CCC(=O)Nc1cccc(Cn2cccn2)c1	none
Cc1nnc(NC(=O)CSc2nnc(-c3cccs3)n2C)s1	none
COc1cc(OC)cc(C(=O)NCCc2csc(-c3cccc(F)c3)n2)c1	none
c1csc(-c2cn3nc4c(nc3n2)CCCC4)c1	none
COc1cc(OC)c(C2=NOC(C(=O)N3CCCCCC3c3ccn(C)n3)C2)cc1Cl (centres undefined)	none
Cn1c(=O)c2nc3ccccc3nc2n(C)c1=O	none
Cc1cccc(-c2nc(CCNC(=O)c3ccco3)cs2)c1	none
Cc1oc(-c2ccc(C(=O)NCC3CCCO3)cc2)nc1CN1CCN(c2ccccc2)CC1 (centres undefined)	none
CC(=O)O[C@H]1CC[C@H]2[C@@H]3CCc4cc(O)ccc4[C@H]3CC[C@]12C	none
Cc1oc(-c2ccc(NC(=O)c3ccc(Cl)cc3)cc2)nc1Cn1cccn1	Tg IFNy HTS -85
CCc1ccc(NC(=O)Nc2ccc(-c3nc(-c4ccccc4)co3)cc2)cc1	none
CNC(=O)CN1C(=O)CCC12CCCN(c1cnccn1)C2 (centres undefined)	none
Cc1ccc(C(=O)CSc2ncnc3c(-c4ccc(Cl)cc4)nsc23)cc1	Tg IFNy HTS -85
CN(C)c1cc(Nc2ccccc2)c2c(=O)n(C)c(=O)n(C)c2n1	Tg IFNy HTS -84
O=C(NCCc1csc(-c2ccccc2)n1)c1ccc(Cl)cc1	none
CC(=O)Nc1ccc(CN2CCCN(C(=O)C3CCC3)CC2)cc1	none
CCCc1ccc(C(=O)NC(C)CC2=CCCN(C)C2)cc1 (centres undefined)	none
COc1cccc(CNC(=O)c2nnn(Cc3nc(-c4ccc(C)cc4)oc3C)c2C)c1	Tg IFNy HTS -96
COc1ccc(C2(CNCc3cc(-c4ccc(Cl)cc4)c[nH]c3=O)CCOCC2)cc1	none
COc1ccc(CN2C[C@@H]3CCN(C(=O)c4ccno4)CC[C@H]3S2(=O)=O)cc1	none
CSC(C)(C)CC(C)NC1CCN(Cc2cccnc2)CC1 (centres undefined)	none
COc1ccc(CCN2C(=O)N(CC(C)C)C(=O)C23CCN(Cc2ccco2)CC3)cc1	none
CCS(=O)(=O)N1CCC2(CC1)OC(=O)C(C)=C2C(=O)NCCCN(C)C1CCCCC1	none
Cc1ccc(S(=O)(=O)n2c(N)nc3ccccc32)cc1	none
O=S(=O)(c1ccc(F)cc1)N1CCCCN2[C@@H](CO)[C@H](c3ccc(-c4cncnc4)cc3)[C@@H]2C1	none
CC(C)Nc1cc(N2CCN(Cc3nccn3C(C)C)CC2)ncn1	none
CCCC(=O)N1CCC(c2nc(-c3ccccn3)no2)C1 (centres undefined)	none
CNC(=S)Sc1ccc(F)cc1F	none
O=S(=O)(N1CCCCCC1)N1CCCCC1c1cccc(F)c1 (centres undefined)	none
CCC(CC)n1ncc(C)c1NC(=O)CCc1c(C)[nH]c2ccccc2c1=O	none
CC(=O)N1Cc2ncn(CC3CC3)c2C(COCC2CCOCC2)C1 (centres undefined)	none
FC(F)(F)c1cccc(OCc2ccc(-c3ncns3)cc2)c1	none

Bioassay records from PubChem BioAssay.
